The panel holds about 79,000 compounds, 15% with a hit somewhere; the sample as a whole holds those more often. Activity calls are given as the source filed them. Rule as the data show it: active = growth inhibition above about 70%; inactive = the rest.
Test: NCI Yeast Anticancer Drug Screen. Data for the rad14 strain (AID 159);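 also: 0% = growth of vehicle-treated control cultures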
Conditions: S. cerevisiae rad14 strain growth inhibition, hits give high values
Procedure: Growth inhibition of yeast strains with defined genetic alterations is measured as a screen for potential anti-cancer activity. Selected strains with alterations in DNA damage repair or cell cycle control were exposed to compounds and growth inhibition was measured relative to vehicle treated controls. The strain used in this assay is rad14

Measured: growth inhibition

O=[N+]([O-])c1cccc2nc3ccccc3c(NCCc3cccc[n+]3[O-])c12
inactive: at 1.2 µM 12% | at 3.7 µM 37%
active: at 11.0 µM 89% | at 33.0 µM 97% | at 100.0 µM 99%

N#C/C(=C/c1c(Cl)cccc1Cl)C(N)=O
inactive: at 1.2 µM -3% | at 3.7 µM -15% | at 11.0 µM -1% | at 33.0 µM 55%
active: at 100.0 µM 97%

Clc1c(Cl)c(Cl)c2c(nnn2C2CCCO2)c1Cl (stereo not given)
active: at 100.0 µM 75%
inactive: at 1.2 µM -11% | at 3.7 µM -8% | at 11.0 µM -1% | at 33.0 µM 12%

CCCCC(=O)c1c(O)nc2sccn2c1=O
inactive: at 1.2 µM 22% | at 3.7 µM 68%
active: at 11.0 µM 98% | at 33.0 µM 98% | at 100.0 µM 98%

Cc1ccc(S(=O)(=O)N/N=C/C2(c3ccccc3)c3ccccc3-c3ccccc32)cc1
active: at 33.0 µM 86% | at 100.0 µM 86%
inactive: at 1.2 µM 9% | at 3.7 µM 9% | at 11.0 µM 45%

CC(C)c1[nH]nc(C(N)=O)c1N=NN(C)C
inactive: at 1.2 µM -1% | at 3.7 µM 1% | at 11.0 µM 6% | at 33.0 µM 12% | at 100.0 µM 29%

Cc1ccc2occ/c(=N\Nc3ccccc3)c2c1
inactive: at 1.2 µM -2% | at 3.7 µM -2% | at 11.0 µM -4% | at 33.0 µM 39% | at 100.0 µM 45%

COC(=O)c1oc([N+](=O)[O-])c(Cl)c1Cl
active: at 1.2 µM 99% | at 3.7 µM 71% | at 11.0 µM 90% | at 33.0 µM 99% | at 100.0 µM 99%

Reference: PubChem BioAssay (NCI)
